According to the supplement of paper PMC11732987, “Enantioselective OTUD7B fragment discovery through chemoproteomics screening and high-throughput optimisation” (Communications Chemistry, 2025):

How the values were obtained:
Assay in all cases: log2 ratio of Biotin-Ahx-Ub-VS probe labelling (fragment/DMSO); higher = less target engagement (more negative = stronger competition), active = hit call of the paper (q ≤ 0.05, log2 ratio ≤ -1)
Conditions in all cases: compound concentration: 200 uM; treatment time: 3 h
[1] = molecular target: T1, USP19 (UniProt O94966)
T1 sequence (whole entry): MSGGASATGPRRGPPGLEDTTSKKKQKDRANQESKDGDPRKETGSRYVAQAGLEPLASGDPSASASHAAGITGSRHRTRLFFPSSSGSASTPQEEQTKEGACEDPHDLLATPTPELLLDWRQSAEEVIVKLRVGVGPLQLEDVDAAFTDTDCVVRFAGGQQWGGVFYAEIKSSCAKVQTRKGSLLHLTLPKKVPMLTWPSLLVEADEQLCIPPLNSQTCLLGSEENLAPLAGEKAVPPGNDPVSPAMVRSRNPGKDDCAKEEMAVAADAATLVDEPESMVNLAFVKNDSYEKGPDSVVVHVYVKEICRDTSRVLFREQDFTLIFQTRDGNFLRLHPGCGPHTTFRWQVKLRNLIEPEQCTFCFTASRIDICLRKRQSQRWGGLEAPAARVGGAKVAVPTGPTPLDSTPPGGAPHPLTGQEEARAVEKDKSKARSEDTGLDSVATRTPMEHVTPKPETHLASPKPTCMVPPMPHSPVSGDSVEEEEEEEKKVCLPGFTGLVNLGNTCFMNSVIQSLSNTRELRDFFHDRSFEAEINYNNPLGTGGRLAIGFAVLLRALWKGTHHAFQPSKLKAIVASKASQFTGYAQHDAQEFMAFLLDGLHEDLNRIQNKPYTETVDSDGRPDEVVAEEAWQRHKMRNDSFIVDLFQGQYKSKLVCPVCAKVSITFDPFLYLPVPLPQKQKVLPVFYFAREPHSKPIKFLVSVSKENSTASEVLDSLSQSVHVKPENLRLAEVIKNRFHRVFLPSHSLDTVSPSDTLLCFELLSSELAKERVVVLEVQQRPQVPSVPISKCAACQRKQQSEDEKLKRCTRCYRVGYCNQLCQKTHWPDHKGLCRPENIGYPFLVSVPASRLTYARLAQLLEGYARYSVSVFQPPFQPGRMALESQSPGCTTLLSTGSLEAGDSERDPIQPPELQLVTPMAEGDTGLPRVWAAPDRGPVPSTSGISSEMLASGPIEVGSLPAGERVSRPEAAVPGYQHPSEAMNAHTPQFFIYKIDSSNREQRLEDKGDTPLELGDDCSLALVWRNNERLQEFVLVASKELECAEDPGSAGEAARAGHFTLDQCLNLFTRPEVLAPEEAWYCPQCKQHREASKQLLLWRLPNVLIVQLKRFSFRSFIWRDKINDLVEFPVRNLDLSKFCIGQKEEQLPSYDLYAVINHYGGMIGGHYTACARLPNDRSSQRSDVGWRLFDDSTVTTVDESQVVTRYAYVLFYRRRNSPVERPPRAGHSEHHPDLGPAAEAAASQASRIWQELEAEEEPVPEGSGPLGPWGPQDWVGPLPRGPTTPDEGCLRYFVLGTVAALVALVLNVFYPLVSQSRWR
Outline: (§1)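 HEK293T lysate (495 µg per sample, in Tris/CHAPS/IGEPAL buffer with protease inhibitors) was treated in triplicate with fragment at 200 µM or with DMSO for 3 h. It was then treated with Biotin-Ahx-Ub-VS (0.5 µM final) for 1 h. Labelled DUBs were NeutrAvidin-enriched, digested with LysC and trypsin, and run by diaPASEF LC-MS/MS. Spectronaut label-free quantities were global-median-normalised. Values are average log2 ratios fragment/DMSO by unpaired t-test, using proteins with ≥2 unique peptides.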

[2] = molecular target: USP24 (UniProt Q9UPU5)
USP24, sequence (Q9UPU5 whole entry): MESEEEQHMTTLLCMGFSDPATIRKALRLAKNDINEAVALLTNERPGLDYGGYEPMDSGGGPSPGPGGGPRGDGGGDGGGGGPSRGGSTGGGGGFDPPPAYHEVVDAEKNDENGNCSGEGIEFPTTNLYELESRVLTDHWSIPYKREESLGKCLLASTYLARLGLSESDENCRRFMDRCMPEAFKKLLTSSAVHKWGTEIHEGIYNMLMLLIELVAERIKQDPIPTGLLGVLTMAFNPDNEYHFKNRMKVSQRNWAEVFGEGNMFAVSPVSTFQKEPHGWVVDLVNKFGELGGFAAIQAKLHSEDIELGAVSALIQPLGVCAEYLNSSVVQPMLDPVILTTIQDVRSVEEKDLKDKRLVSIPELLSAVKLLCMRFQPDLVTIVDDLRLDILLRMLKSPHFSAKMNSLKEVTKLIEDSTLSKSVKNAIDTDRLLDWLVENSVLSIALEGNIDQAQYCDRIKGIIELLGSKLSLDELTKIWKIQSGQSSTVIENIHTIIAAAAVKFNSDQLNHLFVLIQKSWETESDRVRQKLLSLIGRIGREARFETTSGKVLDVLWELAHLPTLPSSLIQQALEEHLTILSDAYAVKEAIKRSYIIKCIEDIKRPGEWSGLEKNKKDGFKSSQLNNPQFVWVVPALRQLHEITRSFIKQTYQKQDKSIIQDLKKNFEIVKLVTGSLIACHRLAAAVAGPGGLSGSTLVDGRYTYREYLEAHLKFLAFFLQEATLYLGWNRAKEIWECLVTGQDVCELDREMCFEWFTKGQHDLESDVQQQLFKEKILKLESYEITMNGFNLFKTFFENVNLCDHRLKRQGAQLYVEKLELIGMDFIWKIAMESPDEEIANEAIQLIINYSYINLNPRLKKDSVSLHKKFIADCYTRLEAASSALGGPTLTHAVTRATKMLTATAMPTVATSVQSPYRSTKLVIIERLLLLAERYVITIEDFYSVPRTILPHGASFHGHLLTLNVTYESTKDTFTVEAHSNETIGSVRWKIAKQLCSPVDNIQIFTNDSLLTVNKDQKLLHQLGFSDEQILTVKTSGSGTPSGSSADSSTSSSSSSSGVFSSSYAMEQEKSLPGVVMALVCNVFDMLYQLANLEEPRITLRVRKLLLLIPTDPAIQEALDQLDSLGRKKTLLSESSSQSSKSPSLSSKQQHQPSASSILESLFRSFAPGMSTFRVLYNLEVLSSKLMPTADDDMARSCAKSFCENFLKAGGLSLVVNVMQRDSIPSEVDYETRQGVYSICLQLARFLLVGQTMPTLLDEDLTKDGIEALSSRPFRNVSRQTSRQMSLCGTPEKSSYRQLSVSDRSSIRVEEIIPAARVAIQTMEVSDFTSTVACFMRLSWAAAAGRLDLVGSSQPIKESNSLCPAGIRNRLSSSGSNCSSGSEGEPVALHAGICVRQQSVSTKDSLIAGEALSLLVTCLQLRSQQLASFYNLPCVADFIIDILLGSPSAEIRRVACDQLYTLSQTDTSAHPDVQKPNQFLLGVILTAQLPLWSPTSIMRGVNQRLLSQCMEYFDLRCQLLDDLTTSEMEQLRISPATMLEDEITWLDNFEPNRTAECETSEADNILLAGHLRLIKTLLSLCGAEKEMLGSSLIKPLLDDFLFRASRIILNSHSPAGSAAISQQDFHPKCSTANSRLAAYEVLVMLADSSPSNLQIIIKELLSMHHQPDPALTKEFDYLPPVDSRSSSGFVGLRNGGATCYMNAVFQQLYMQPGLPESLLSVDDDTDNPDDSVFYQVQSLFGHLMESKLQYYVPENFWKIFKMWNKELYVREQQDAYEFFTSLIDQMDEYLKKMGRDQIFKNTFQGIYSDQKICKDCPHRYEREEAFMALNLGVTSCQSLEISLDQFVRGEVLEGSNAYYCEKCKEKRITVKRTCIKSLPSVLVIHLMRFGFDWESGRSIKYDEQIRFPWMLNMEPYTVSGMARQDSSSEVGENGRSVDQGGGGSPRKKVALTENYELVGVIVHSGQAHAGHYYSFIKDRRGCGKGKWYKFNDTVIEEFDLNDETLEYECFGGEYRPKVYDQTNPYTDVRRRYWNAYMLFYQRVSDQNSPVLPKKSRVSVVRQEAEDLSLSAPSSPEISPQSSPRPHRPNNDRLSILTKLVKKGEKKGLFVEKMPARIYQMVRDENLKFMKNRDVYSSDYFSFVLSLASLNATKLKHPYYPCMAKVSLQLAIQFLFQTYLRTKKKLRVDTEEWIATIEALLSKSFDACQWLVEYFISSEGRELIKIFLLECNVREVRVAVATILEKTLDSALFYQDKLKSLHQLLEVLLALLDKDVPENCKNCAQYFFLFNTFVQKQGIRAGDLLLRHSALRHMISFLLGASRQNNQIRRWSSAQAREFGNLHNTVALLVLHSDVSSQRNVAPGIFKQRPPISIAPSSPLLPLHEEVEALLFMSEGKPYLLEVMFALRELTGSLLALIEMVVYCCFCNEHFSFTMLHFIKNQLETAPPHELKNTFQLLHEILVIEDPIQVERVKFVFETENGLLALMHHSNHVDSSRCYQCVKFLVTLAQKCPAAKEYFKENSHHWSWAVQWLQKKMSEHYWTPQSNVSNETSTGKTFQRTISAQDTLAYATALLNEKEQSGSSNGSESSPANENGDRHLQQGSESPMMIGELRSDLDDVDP
Outline: as §1

[3] = molecular target: T2, USP25 (UniProt Q9UHP3)
T2 sequence (whole entry): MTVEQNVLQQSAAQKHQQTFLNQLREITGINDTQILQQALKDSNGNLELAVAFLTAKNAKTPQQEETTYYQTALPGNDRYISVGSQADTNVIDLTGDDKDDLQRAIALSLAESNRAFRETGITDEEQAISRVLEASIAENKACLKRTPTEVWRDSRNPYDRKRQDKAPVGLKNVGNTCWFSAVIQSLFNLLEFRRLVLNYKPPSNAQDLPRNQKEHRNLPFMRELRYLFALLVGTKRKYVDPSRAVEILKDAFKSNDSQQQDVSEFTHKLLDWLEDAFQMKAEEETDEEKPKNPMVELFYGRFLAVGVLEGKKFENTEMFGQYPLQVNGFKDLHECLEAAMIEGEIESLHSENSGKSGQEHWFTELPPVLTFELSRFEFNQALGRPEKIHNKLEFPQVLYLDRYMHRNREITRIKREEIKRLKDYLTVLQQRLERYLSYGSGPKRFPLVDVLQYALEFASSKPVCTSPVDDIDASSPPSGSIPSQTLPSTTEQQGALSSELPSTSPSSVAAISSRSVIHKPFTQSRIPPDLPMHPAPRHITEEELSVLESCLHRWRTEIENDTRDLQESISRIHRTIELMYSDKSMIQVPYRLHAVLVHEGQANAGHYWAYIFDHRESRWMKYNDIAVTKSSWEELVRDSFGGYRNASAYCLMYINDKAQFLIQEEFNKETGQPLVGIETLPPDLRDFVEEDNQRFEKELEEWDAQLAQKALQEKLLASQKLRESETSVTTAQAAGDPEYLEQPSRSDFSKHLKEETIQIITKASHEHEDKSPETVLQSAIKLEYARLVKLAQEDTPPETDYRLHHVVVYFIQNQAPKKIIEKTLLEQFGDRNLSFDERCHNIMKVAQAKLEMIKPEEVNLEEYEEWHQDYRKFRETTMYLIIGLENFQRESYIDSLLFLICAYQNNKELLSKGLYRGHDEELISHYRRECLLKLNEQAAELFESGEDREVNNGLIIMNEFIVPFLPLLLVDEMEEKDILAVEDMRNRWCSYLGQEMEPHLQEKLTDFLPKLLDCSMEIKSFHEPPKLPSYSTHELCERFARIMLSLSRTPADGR
Outline: as §1

[4] = molecular target: T3, USP28 (UniProt Q96RU2)
T3 sequence (whole entry): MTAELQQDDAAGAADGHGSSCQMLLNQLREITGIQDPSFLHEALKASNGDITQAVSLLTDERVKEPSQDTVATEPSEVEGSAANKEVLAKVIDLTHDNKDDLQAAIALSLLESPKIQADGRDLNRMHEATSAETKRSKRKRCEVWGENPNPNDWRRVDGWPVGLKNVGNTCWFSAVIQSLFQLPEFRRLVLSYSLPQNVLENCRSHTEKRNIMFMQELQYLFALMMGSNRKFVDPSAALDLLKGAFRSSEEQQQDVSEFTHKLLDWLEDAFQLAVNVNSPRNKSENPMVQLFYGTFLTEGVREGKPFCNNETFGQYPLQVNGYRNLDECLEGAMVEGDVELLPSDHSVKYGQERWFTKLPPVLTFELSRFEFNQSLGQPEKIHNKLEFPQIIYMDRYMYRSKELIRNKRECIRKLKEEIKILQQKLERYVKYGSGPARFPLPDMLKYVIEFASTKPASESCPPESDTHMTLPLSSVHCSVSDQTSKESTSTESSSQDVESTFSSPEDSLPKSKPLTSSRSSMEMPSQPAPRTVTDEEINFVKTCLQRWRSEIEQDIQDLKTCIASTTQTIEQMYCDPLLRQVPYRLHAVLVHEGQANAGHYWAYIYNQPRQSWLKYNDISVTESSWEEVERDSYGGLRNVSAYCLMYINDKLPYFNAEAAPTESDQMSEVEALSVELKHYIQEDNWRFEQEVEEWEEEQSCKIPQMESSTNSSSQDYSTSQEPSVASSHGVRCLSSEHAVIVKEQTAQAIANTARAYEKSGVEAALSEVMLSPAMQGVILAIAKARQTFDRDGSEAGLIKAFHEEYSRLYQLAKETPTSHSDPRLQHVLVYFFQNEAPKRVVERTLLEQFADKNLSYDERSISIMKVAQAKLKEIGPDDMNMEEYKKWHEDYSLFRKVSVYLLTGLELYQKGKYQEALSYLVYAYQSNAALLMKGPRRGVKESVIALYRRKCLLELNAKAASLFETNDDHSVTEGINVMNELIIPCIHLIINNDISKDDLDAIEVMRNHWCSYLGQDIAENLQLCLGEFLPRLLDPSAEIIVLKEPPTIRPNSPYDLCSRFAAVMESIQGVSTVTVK
Outline: as §1

Measured: log2 ratio of Biotin-Ahx-Ub-VS probe labelling

Cc1nc(CNC(=O)CCl)c2ccccn12.Cl
inactive: [1] -0.106 | [2] -0.108 | [3] -0.0552 | [4] -0.23
